Methyltransferases = Primary Screen for Target Class Profiling of Small Molecule Inhibitors of Methyltransferases; purified enzyme, MTase-Glo SAH luminescence; hits give low values; calls only at 40 µM; 25,000 tested, 3.9% active; call rule not given here
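Each enzyme was assayed with SAM and its substrate. SAH formation detected by MTase-Glo luminescence; single-point 40 uM screen[…].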
MTase-Glo ctr = Counterscreen for Target Class Profiling of Small Molecule Inhibitors of Methyltransferases. AID 1745851, 2022. MTase-Glo coupled enzymes, SAH conversion luminescence, no MTase. Potency, µM (doses to about 57.3 µM), hits mostly inhibitors. shares compounds with Methyltransferases. 180 tested, 6% active; active means well fitted inhibition curve with a large enough effect
A number is an active result; . = inactive; + = active, no number. The full list was thinned out, with hits kept by preference.

SMILES	Methyltransferases	others
CNc1cc(C2CC(NC(=O)COc3ccc(Cl)cc3C)C2)nc(N)n1 (stereo not drawn)	+	MTase-Glo ctr=2.7µM
CCOc1ccc(CN2C(=O)c3cc4ccccc4n3CC2(C)C(=O)NCCCOC(C)C)cc1 (stereo not drawn)	.
CN(Cc1ccccc1)C1(C(=O)NC2CCC(O)CC2)Cc2ccccc2C1 (stereo not drawn)	+	MTase-Glo ctr=.
Cc1cc2c(cc3n2CC(C)(C(=O)NC2CCCCCC2)N(Cc2ccc(F)cc2)C3=O)o1 (stereo not drawn)	.
CCCn1c(=O)c2ccc(C(=O)NC(C)C)cc2n2c(=O)n(Cc3ccccc3)nc12	.
CCCn1c(=O)c2cc(F)ccc2n2c(SCc3ccc(F)cc3Cl)nnc12	.
Cc1cccc(-c2n[nH]n3c2nc(=O)c2ccc(C(=O)NCc4ccc5c(c4)OCO5)cc23)c1	.
CC1(C(=O)NC2CCCCC2)Cc2ccccc2C(=O)N1CCc1ccccc1 (stereo not drawn)	.
O=C(NCc1cccc(Cl)c1)c1cnc2c(c1)N(C(=O)Cc1ccc(O)cc1)CCC2	+	MTase-Glo ctr=18µM
Cc1ccc(NC(=O)N2Cc3c(sc4c3CCCC4)-n3cccc3C2c2ccccc2)cc1F (stereo not drawn)	.
CCCCN1C(=O)c2cc(C(=O)NCCc3ccc(OCC)cc3)nn2CC1(C)C(=O)NC1CCCC1 (stereo not drawn)	.
COc1ccccc1-c1[nH]nc2ncc(C(=O)NCC3CC3)nc12	+	MTase-Glo ctr=.
CC(C)CCn1c(=O)c2ccccc2n2c(SCc3ccc(F)cc3)nnc12	.
Fc1cccc(-c2nnn3c2nc(NCc2ccc4c(c2)OCO4)c2cc(Cl)ccc23)c1	.
Cc1ccc(-c2ccc(N)nc2)c2cccnc12	+	MTase-Glo ctr=.
Cc1ccc(Nc2ccn3c(=O)n(CC(=O)Nc4ccc(C)cc4C)nc3n2)cc1	.
CCS(=O)(=O)N(Cc1cccnc1)c1cccc(-c2ccc(C#N)cc2)c1	.
Cc1ccc2c(c1)c(-n1cccc1)c1n2CC(C)(C(=O)NC2CCC(C)CC2)N(Cc2ccc(Cl)cc2)C1=O (stereo not drawn)	.
COc1cccc(S(=O)(=O)N2CCC(OCCOc3ccccc3)CC2)c1	.
CN(C)C(=O)Nc1cccc(-c2ccc(N(C)C)cc2)c1	.
Cc1ccc(CN2C(=O)c3cc(-c4ccccc4)nn3CC2(C)C(=O)NCc2ccccc2)o1 (stereo not drawn)	.
Cc1ccc(CN2C(=O)c3nc4ccccc4n3CC2(C)C(=O)NCc2ccccc2)o1 (stereo not drawn)	.
CC(C)c1ccc(N2C(=O)CSc3c(c4ccccc4n3C)C2C(=O)NCc2ccccc2)cc1 (stereo not drawn)	.
O=C(c1ccc2c(=O)nc3c(-c4ccccc4)n[nH]n3c2c1)N1CCN(c2ccccn2)CC1	.
O=C(Cn1ccc2cc(S(=O)(=O)N3CCCCC3)ccc21)NC1CCCc2ccccc21 (stereo not drawn)	.
SMILES	Methyltransferases	others
CCc1ccc(C2c3cccn3-c3sc4c(c3CN2C(=O)Nc2ccc(OC)cc2OC)CCCC4)cc1 (stereo not drawn)	.
COc1ccc(Cl)cc1NC(=O)CSc1nnc2n(CC(C)C)c(=O)c3ccccc3n12	.
COc1cccc2c1OCCCN(c1cc(C3CC(O)C3)nc(N)n1)C2 (stereo not drawn)	+	MTase-Glo ctr=.
COc1cccc(-c2cccc(C(=O)N3C[C@H](CO)C[C@H](CN(C)C)C3)c2)c1	+	MTase-Glo ctr=.
COc1cc(O)cc(/C=C/c2cccc(O)c2)c1	.
CCCCNC(=O)CCc1nnc2n(Cc3ccc(Cl)cc3)c(=O)c3ccccc3n12	.
Cc1cccc(-c2n[nH]n3c2nc(=O)c2ccc(C(=O)NCc4ccccc4)cc23)c1	.
O=C(c1ccc(C2CCCNC2)cc1)N1CCCN(c2ccc(F)cc2)CC1 (stereo not drawn)	.
Cc1cnc(C(=O)NCCc2ccc(S(=O)(=O)NC(=O)NC3CCCCC3)cc2)cn1	.
CCN1CC(C(=O)N(C)Cc2ccc(Oc3ccccc3)cc2)CCC1=O (stereo not drawn)	.
COCCCNC(=O)c1cnc2n[nH]c(-c3ccccc3)c2n1	+	MTase-Glo ctr=.
CCCCNC(=O)c1cc2n(n1)CC(C)(C(=O)NCc1ccc(C)cc1)N(C)C2=O (stereo not drawn)	.
Cc1ccc(CNC(=O)CCc2nnc3n(Cc4ccc(Cl)cc4)c(=O)c4ccccc4n23)cc1	.
CCNC(=O)C(CC)n1ccc2cc(S(=O)(=O)N3CCCCC3)ccc21 (stereo not drawn)	.
Cc1ccc2nc(CO[C@H]3CN(C4CCN(C)CC4)C[C@H]3F)[nH]c2c1	.
O=C(CCc1ccccc1)N1CCNc2cnc(Nc3cccnc3)nc2C1	+	MTase-Glo ctr=.
O=C(CCc1nnc2n(Cc3ccc(Cl)cc3)c(=O)c3ccccc3n12)N1CCOCC1	.
CCCCN1C(=O)c2cc(C(=O)Nc3ccc(C)cc3C)nn2CC1(C)C(=O)NC1CCCC1 (stereo not drawn)	.
CC(C)OCCCNC(=O)C1(C)Cn2cnc(C(=O)Nc3cccc(Cl)c3)c2C(=O)N1C1CC1 (stereo not drawn)	.
CN(CC[C@H]1CN(C(=O)Cc2cccs2)CC[C@H]1CC(=O)O)c1ccccc1	.
COc1ccccc1CNC(=O)c1cc2n(n1)CC(C)(C(=O)NC1CCCCC1)N(C)C2=O (stereo not drawn)	.
Cc1ccc(N2C(=O)CSc3c(c4ccccc4n3C)C2C(=O)NCCCOC(C)C)cc1Cl (stereo not drawn)	.
CCCCN(CCCC)CCCN1C(=O)c2cc3occc3n2CC1(C)C(=O)NC1CCCCCC1 (stereo not drawn)	.
NC(=O)c1ccc2c(c1)C1C=CCC1C(c1ccc(Cl)cc1)N2 (stereo not drawn)	.
Cc1cc(C)cc(NS(=O)(=O)c2cc3c(cc2Cl)n(C)c(=O)n3C)c1	.
SMILES	Methyltransferases	others
COc1ccc(-c2cc3n(n2)CC(C)(C(=O)NCc2ccccc2)N(Cc2cccc(OC)c2OC)C3=O)cc1 (stereo not drawn)	.
O=C(CCc1nnc2n(Cc3ccc(Cl)cc3)c(=O)c3ccccc3n12)NCc1ccccn1	.
CC1(C(=O)NC2CCCCCCC2)Cc2ccccc2C(=O)N1Cc1cccs1 (stereo not drawn)	.
CCOC(=O)c1ccc(N2C(=O)CSc3c(c4ccccc4n3C)C2C(=O)NCCC(C)C)cc1 (stereo not drawn)	.
CN1CCN(Cc2nnc(C(=O)N3CCC[C@@H]3c3ccc(Br)cc3)n2Cc2ccccc2)CC1	.
FC(F)(F)c1ccnc(N2CC[C@H](c3nnc(-c4ccncc4)o3)C2)n1	+	MTase-Glo ctr=.
O=C(Nc1ccc2c(N3CCCCC3)ncnc2c1)c1ccccc1C(F)(F)F	+	MTase-Glo ctr=1.7µM
COc1ccccc1NC(=O)CSc1nnc2n(Cc3ccc(C)cc3)c(=O)c3ccccc3n12	.
Cc1cccc(Cn2nc3n(CCC(C)C)c(=O)c4ccc(C(=O)NC(C)C)cc4n3c2=O)c1	.
Cc1ccc(C)c(Cn2nc3n(CC(C)C)c(=O)c4ccc(C(=O)NC(C)C)cc4n3c2=O)c1	.
CC1(C(=O)NC2CCCCCC2)Cn2c(cc3ccccc32)C(=O)N1Cc1ccccn1 (stereo not drawn)	.
OC[C@H]1O[C@@H](n2cnc3c(NCc4ccc(O)cc4)ncnc32)[C@H](O)[C@@H]1O	.
Cc1nccn1CCC1CCN(c2nccc(-c3ccccn3)n2)CC1	+	MTase-Glo ctr=.
Cn1c(=O)n(C)c2cc(S(=O)(=O)Nc3cccc(C(F)(F)F)c3)ccc21	.

High-throughput results (PubChem)
